Screening results deposited in PubChem by ICCB-Longwood Screening Facility, Harvard Medical School.
Vaccinia pol inh: inhibitors of vaccinia virus processive DNA synthesis (E9 polymerase); in vitro processive DNA synthesis, absorbance read-out; stronger effect = lower value; normalized absorbance, % (concentration not given with the values); 0.94% of 46,000 active; in the data active = normalized absorbance mostly below about 85%, no sharp cut-off; inactive = mostly above about 86%
An asterisk follows results filed as active. This is one part of a sample in which hits are shown more often than they occur.

SMILES | Vaccinia pol inh
Oc1ccc(Cl)cc1N=Cc1ccc(-c2ccc(Br)cc2)o1 | 100
COc1ccc(-c2ccc3ccccc3n2)cc1OC | 101
O=C(Nc1nc(=S)ss1)c1ccccc1Cl | 69*
COc1ccc(C=C2C(=O)OC(C)(C(C)(C)C)OC2=O)cc1 (configuration not stated) | 100
C[n+]1c2cc(N)ccc2cc2ccc(N)cc21 | 10*
CC(C)c1ccc(OCC(=O)N2CCC(C(N)=O)CC2)cc1 | 103
O=C(O)COc1ccc2c(c1)oc(=O)c1ccccc12 | 90*
COc1ccc(-c2ccnc(SCc3ccc(Cl)cc3Cl)n2)cc1 | 111
COc1cc(S(=O)(=O)NC2CCCCCC2)c(C)cc1C | 94
Cc1c(C)n(CC(O)CNC2CCCC2)c2ccccc12 (configuration not stated) | 97
Cc1ccc(S(=O)(=O)NCC(O)Cn2c3ccccc3c3ccccc32)cc1 (configuration not stated) | 100
C(=NCc1ccccc1)c1cn(-c2ccccc2)nc1-c1cccnc1 | 98
CC(C)(CN1CCCCCC1)NS(=O)(=O)c1ccccc1 | 96
CN(C)c1ccc(C(=O)OCC(=O)NC2CC2)cc1 | 107
COc1ccc2c3c([nH]c2c1)C(C)=NCC3 | 100
c1ccc(OC2OCCOC2Oc2ccccc2)cc1 (configuration not stated) | 94
O=C(CSc1nccn1-c1ccccc1)NCc1ccccc1 | 101
CCOC(=O)c1c(NC(=O)/C=C\C(=O)O)sc(C)c1-c1ccccc1 | 63*
COc1ccc2cc3cc(C(=O)NCCCN4CCCCCC4)sc3nc2c1 | 40*
Nc1ccccc1-c1nnc(-c2ccc(-c3ccccc3)cc2)o1 | 66*
FC(F)(F)c1ccc(N=Cc2ccco2)cc1 | 106
O=C(Nc1nccs1)c1cccc2c1-c1ccccc1C2=O | 104
CCSC1=NCCN1S(C)(=O)=O | 98
CCCCC(CC)CN=C(N)NC(N)=NCCCCCCN=C(N)NC(N)=NCC(CC)CCCC (configuration not stated) | 27*
O=C(CCC1CCCCC1)NCCCN1CCOCC1 | 102
SMILES | Vaccinia pol inh
CC(C(O)c1ccccc1)N(C)S(=O)(=O)c1ccc2ccccc2c1 (configuration not stated) | 107
O=C(O)CCCc1ccc2ccc3cccc4ccc1c2c34 | 80*
Cn1c(SCc2ccccc2)nc2c([nH]c3ccccc32)c1=O | 97
COc1ccc2c(C#N)c3ccccn3c2c1 | 72*
Cn1cc(-c2ccccc2C(=O)O)c(=O)c2ccccc21 | 98
O=C(O)CNC(=S)N(Cc1cccs1)C1CCCCC1 | 101
Nc1sc2c(c1C(=O)c1ccccc1)CCCC2 | 101
COc1ccc(/C=C2/SC(=S)N(CCC(=O)Nc3nccs3)C2=O)cc1 | 101
O=C(CC(C(=O)O)N1CCOCC1)Nc1ccc(Cl)cc1Cl (configuration not stated) | 100
CCN(CC)CCCC(C)Nc1c2ccc(Cl)cc2nc2ccc(OC)cc12 (configuration not stated) | 15*
NCCCc1nc2cc3sc(CCCN)nc3cc2s1 | 60*
CC(C)C1=CC2=C(CC(C)(C)CC2=O)OC1N(C)C (configuration not stated) | 92
O=C(NCc1ccccc1)C(C(=O)c1ccccc1)n1ccccc1=O (configuration not stated) | 98
COc1ccccc1CNCC(O)Cn1c2ccccc2c2ccccc21 (configuration not stated) | 112
CCOc1ccc(OCC)c(NC(=O)c2ccc3c(c2)N(Cc2ccccc2)C(=O)CS3=O)c1 (configuration not stated) | 101
CC(C)C(=O)c1ccc(OCCOc2ccc(C#N)cc2)cc1 | 88
Cc1cc(-c2nn(C)c(=O)c3ccccc23)cc(C)c1OCC(=O)NN | 106
O=C(c1c[nH]c2ccccc2c1=O)N(Cc1ccccc1)Cc1ccccc1 | 97
CCOC(=O)c1nnn(-c2cccnc2)c1C | 100
Cc1c2occ(C(C)(C)C)c2cc2c3c(c(=O)oc12)CCCC3 | 96
CCCc1nnc2sc(NC(=O)CC)nn12 | 95
COc1ccc(CCC(=O)Nc2ccc(-c3noc(CCc4ccccc4)n3)cc2)cc1 | 95
O=C(Sc1ccc(Cl)cc1)c1ccc(-c2cccs2)s1 | 99
Cc1ccccc1Cn1c(=O)n(CCCCC(=O)NC2CCCC2)c(=O)c2ccccc21 | 101
O=C1c2cccc(O)c2C(=O)c2c(O)cccc21 | 100
SMILES | Vaccinia pol inh
Cc1c(N=Cc2cc(Br)cc(Br)c2O)cccc1C(=O)O | 45*
COc1ccc2nc(C)cc(SCC(=O)c3ccc(Cl)cc3)c2c1 | 98
O=C(OCc1ccc(Br)cc1)C1CCCCN1S(=O)(=O)c1ccc(F)cc1 (configuration not stated) | 108
Cc1nc2cccc(C(=O)Oc3ccc(C(C)(C)C)cc3)c2o1 | 100
CCOC(=O)c1c(-c2ccccc2)csc1N | 94
CCc1ccc(NC(=O)C(C)OC(=O)c2cccnc2Cl)cc1 (configuration not stated) | 103
